# Screening data deposited in PubChem BioAssay by several laboratories.
# sEH activator = increases human soluble epoxide hydrolase activity; purified human sEH enzymatic activity, activator screen; P34913; hit rate 0.04% among 91,000; activation, % at 2 µM; AID 717; in the data active = activation above about 37%
# sEH inh = soluble epoxide hydrolase (human) inhibition | P34913 | recombinant human sEH enzymatic activity assay | inhibition, % at 2 µM | hit rate 0.34% among 91,000 | AID 707; in the data active = inhibition above about 80%
# Cav3 T inh = blocks human Cav3.2 T-type calcium channel; O95180; Cav3.2-expressing cells, Fluo-4 calcium fluorescence FDSS; active compounds read low; B-score at 10 µM; hit rate 4% among 100,000; AID 449739;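 active = single-dose well whose peak fluorescence ratio is a statistical outlier from its plate by either plate-standardised score or position-corrected B-score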
# PostGolgi yeast = growth inhibition of a yeast mutant, post-Golgi transport screen; post-Golgi transport phenotypic cell assay; inhibition, % at 10 µM; hit rate 0.9% among 98,000; AID 739;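 note: yeast cells grown in 1536-well plates; yeast grown about 18 h at 30C before absorbance read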
# PostGolgi ctrl = inhibits growth of the yeast control strain. efflux-deficient yeast background strain, growth absorbance A615, 16 h. AID 738. inhibition, % at 10 µM. hit rate 5% among 98,000
# * = called active by the depositor; nt = no result given. Only some compounds are listed: those with a hit (about 7.8% of all), similar ones and a draw of the others. Cut-off read from the data, not from the text of the source, unless noted: active = inhibition above about 30%; inactive = the rest.
SMILES,sEH activator,sEH inh,Cav3 T inh,PostGolgi yeast,PostGolgi ctrl
COc1nnc(-c2ccc(N3CCCCC3)c(N)c2)c2ccccc12,-4,4,-6.9*,nt,nt
CCNc1oc(COc2ccccc2F)nc1C#N,-6,4,1.1,6,16
CCCCc1ccc(Nc2nc(CCC)cc(=O)[nH]2)cc1,-5,7,-0.11,6,52*
O=C(CCCc1cccs1)Nc1nc2c(s1)CCCC2,-23,23,-7.6*,-4,9
COc1ccc(-c2nnc(NC(=O)c3ccc(S(=O)(=O)N4CCCc5ccccc54)cc3)o2)cc1,2,-4,nt,2,20
Cc1sc(NC(=S)NC(=O)C(C)(C)C)c(C(N)=O)c1C,14,-12,0.044,-6,15
CCOC(=O)c1ccccc1NC(=O)CSc1nnc(Cc2cccn2C)n1-c1ccc(F)cc1,nt,nt,-5.5*,-4,10
COc1ccc(-n2c(SCC(=O)Nc3ccccc3)nc3c(c2=O)SCC3)cc1,9,-5,0.9,-3,40*
CCN(CC)C(=O)Cn1ncc2c1-c1ccccc1OC2,-8,7,0.88,2,2
Cc1nc(N)c(C#N)c(-c2ccccc2)c1C,14,-14,-0.25,-1,31*
O=C(c1ccc2nc(N3CCOCC3)sc2c1)N1CCCC1,nt,nt,0.49,4,4
CS(=O)(=O)N(CC(=O)N1CCCCCC1)c1ccc2c(c1)OCCO2,13,-15,0.28,3,1
COC(=O)C(NC(=O)c1ccccc1C)(Nc1ncc(S(=O)(=O)c2ccc([N+](=O)[O-])cc2)s1)C(F)(F)F (stereo not given),0,2,-7.8*,11,2
COc1cccc(-n2c(C)nc3c(cnn3-c3ccc(C)cc3)c2=O)c1,-8,6,-0.067,18,7
CCC(C)NS(=O)(=O)c1ccc(S(=O)(=O)N2CCCC3(CCCCC3)C2)cc1 (stereo not given),-4,2,-6.3*,-5,5
N/C(=N\c1nc2c(c(=O)[nH]1)CCC2)Nc1cccc2ccccc12,7,-6,-0.00023,-1,10
CS(=O)(=O)N1CCN(c2ccccc2NC(=O)c2ccc(Br)o2)CC1,4,-4,-1.4,3,42*
CCCn1nnc(NC(=O)c2ccc(-c3cccc(Cl)c3)o2)n1,-5,4,-5*,14,27
COc1ccc(C2CC(=O)C3=C(C2)NC(C)=C(C(=O)Nc2ccccc2C)C3c2coc3ccc(C)cc3c2=O)cc1OC (stereo not given),-6,8,0.42,98*,25
C=CCN1C(=O)C(Cc2ccc(OCC)cc2)S/C1=N\N=C\c1cccs1 (stereo not given),26,-23,-2.6,-8,8
CCCN1CCN(C(=O)Cn2cccc2C(=O)c2ccccc2)CC1,-9,12,1.2,10,17
Cc1cc(N2C(=O)C(=O)/C(=C(/O)c3ccc(F)cc3)C2c2ccc(Cl)cc2)no1 (stereo not given),-7,6,-6.2*,-2,9
COc1cccc(-c2nn(C)c3sc(C(=O)NCc4ccc5c(c4)OCO5)cc23)c1,9,-8,-1.8,-9,30*
CCOC(=O)C1=C(C)N=C2SCCC(=O)N2C1c1ccc(C(=O)OC)cc1 (stereo not given),3,-5,0.68,17,1
COc1ccc(NC(=O)c2ccco2)cc1NC(=O)c1cccc(OC(C)C)c1,nt,nt,-5.6*,-4,27
SMILES,sEH activator,sEH inh,Cav3 T inh,PostGolgi yeast,PostGolgi ctrl
Cc1ccc(S(=O)(=O)N2Cc3ccccc3CC2C(=O)Nc2ccc3c(c2)OCO3)cc1 (stereo not given),-1,3,-4.5*,1,17
Cc1nc(NS(=O)(=O)c2ccccc2C)c2c3c(sc2n1)CCC3,7,-9,-3.3,0,47*
Cc1ccccc1-c1cc(-c2ccccc2O)on1,2,0,0.91,-3,12
CCOC(=O)NC(Nc1ncccn1)(C(F)(F)F)C(F)(F)F,8,-8,0.89,-1,1
Cc1cccc(C)c1NC(=O)NC1(C(=O)NCCCN2CCOCC2)CCCCC1,-9,12,0.29,nt,nt
Cc1nn(Cc2ccccc2)c(C)c1NC(=O)CSc1nnc(-c2cc(Cl)ccc2O)n1C,-15,17,-0.014,-5,7
COC(=O)c1ccc(CSc2ncnc3c2nnn3-c2ccc(F)cc2)o1,-8,12,1.2,-2,8
C=CCn1c(SCC(=O)Nc2c(C)cccc2C)nnc1-c1cnccn1,3,-5,0.48,-1,1
O=C(C(Cc1ccccc1)NS(=O)(=O)c1cccc2cccnc12)N1CCc2ccccc21 (stereo not given),-16,15,-3.2,5,12
Clc1ccc(-n2c(SC/C=C/c3ccccc3)nnc2-c2cccnc2)cc1,2,-5,-0.25,-7,35*
Cc1ccc(C(=O)OCn2ncc(Cl)c(Cl)c2=O)cc1,3,-4,-2.1,93*,49*
COc1ccc(NC(=O)CN(c2ccc(C)cc2)S(=O)(=O)c2c(C)nn(C)c2C)cc1OC,nt,nt,1.1,-2,1
Cn1c(-c2sc3ccccc3c2Cl)n[nH]c1=S,-4,3,1.5,10,22
O=C(NCC(F)(F)F)N1CCOCC1,-4,6,nt,9,4
Cn1c(Cl)cnc1C1CC(=O)c2cc(Cl)ccc2O1 (stereo not given),nt,nt,0.049,-2,38*
Cc1cc(NC(=O)CSc2cn(C)c3ccccc23)no1,1,1,-1.7,-10,0
COc1ccc(S(=O)(=O)N(C)CC(=O)NC2CC2)cc1,-4,4,0.5,-1,-12
Nc1ccccc1-c1nnc(SCc2ccccc2F)[nH]c1=O,-10,11,0.03,-5,11
CCOC(=O)CCCc1sc(N)nc1-c1[nH]c(=O)[nH]c1C,12,-12,-0.089,3,-2
c1ccc(Cn2nnnc2C(c2cccs2)N2CCc3ccccc3C2)cc1 (stereo not given),nt,nt,-3.8*,-9,19
c1ccc(C(c2nnnn2Cc2ccco2)N2CCN(c3nc4ccccc4s3)CC2)cc1 (stereo not given),5,-1,-3.4*,nt,nt
C#CCn1c(S(=O)(=O)Cc2ccc(C)cc2)nc(-c2ccccc2)c1-c1ccccc1,-6,9,-7.8*,2,8
O=S(=O)(NCC(c1cccnc1)N1CCN(c2ccc(F)cc2)CC1)c1ccc(F)cc1 (stereo not given),6,-6,-3.2,90*,73*
COc1cccc(C(=O)Nc2cc(NC(=O)c3ccco3)ccc2OC)c1,1,0,-0.14,-4,4
N#CC1=C(N)N2C(=C(C#N)C13CCN(Cc1ccccc1)CC3)Nc1ccccc12,-10,7,0.049,-20,30*
SMILES,sEH activator,sEH inh,Cav3 T inh,PostGolgi yeast,PostGolgi ctrl
CC(C)n1c(-c2ccco2)csc1=Nc1cccnc1,17,-12,-5.2*,-3,26
Brc1ccc2c(c1)C(c1ccc(N3CCOCC3)cc1)=NNC(c1cccs1)=N2,10,-11,-1.8,5,12
C[C@@H](C(=O)NCc1ccccn1)[C@@H]1C[C@@]1(C)[C@@H](NC(=O)OCc1ccccc1)c1ccccc1,nt,nt,-1.3,nt,nt
Cc1ccc2cccc(S(=O)(=O)N3CCN(c4cccc(Cl)c4)CC3)c2n1,-3,1,-2.9,2,57*
O=C(CCCC(=O)N(CC(=O)NC1CCCC1)C1CCCC1)Nc1ccccn1,4,-4,0.28,0,34*
COC(=O)c1nnn(-c2nonc2N)c1-c1cccs1,-2,4,1.2,-6,2
